Active and inactive are the calls of the source.
Key:
[1] = tested on: Human papillomavirus type 1a protein E7 (residues 44-93); assay: HPV1a E7 fragment binders on microarrays, primary screen, biochemical, small-molecule microarray, residues 44-93, 635 nm fluorescence (AID 1108); details: small-molecule microarray binding, fluorescence 635 nm; higher = more signal;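 also: E7 fragment applied at 1 µg/mL in TBST for 1 h at 4 C; score combines spot fluorescence with its signal to noise ratio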
[2] = modulators of HCV replicon luciferase signal, primary screen, HCV replication inhibitor project, Huh7 cells, luciferase reporter (AID 1109); details: 48 h, higher = more signal;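 also: huh7 hepatoma cells harbouring a luciferase neomycin HCV replicon reporter; luciferase luminescence as measure of HCV replicon replication; test concentration not given here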
[3] = target: Left-right determination factor 2 (Homo sapiens) (UniProt O00292); assay: LEFTY2 binders on small-molecule microarrays, primary screen, biochemical, small-molecule microarray, 635 nm fluorescence scan (AID 1110); details: LEFTY2 binding, higher = more signal
[4] = target: Calmodulin-1 (Homo sapiens) (UniProt P0DP23); assay: CALM1 binders on microarrays, EGTA buffer, profiling panel, biochemical, small-molecule microarray, Cy5-labelled CALM1 (AID 1111); details: Cy5-CALM1 binding fluorescence, higher = more signal;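 also: labelled calmodulin applied in Tris saline Tween buffer holding calcium plus EGTA and DTT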
[5] = target: Calmodulin-1 (Homo sapiens) (UniProt P0DP23); assay: calcium-bound CALM1 binders on microarrays, profiling panel, artefact control for SMM control-protein annotation, biochemical, small-molecule microarray, Cy5-labelled CALM1, plus calcium (AID 1112); details: Cy5-CALM1 binding fluorescence, higher = more signal;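 also: score merges spot fluorescence with signal to noise from triplicate slides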
[6] = small-molecule microarray binders of probe aWnt5a, primary screen, biochemical, biotinylated probe, 635/667 nm fluorescence (AID 1113); details: higher = more signal;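 also: score merges 667 nm fluorescence intensity with signal-to-noise per printed feature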
[7] = small-molecule microarray binders of probe aShh, primary screen, biochemical, biotinylated probe, 635/667 nm fluorescence (AID 1114); details: higher = more signal;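 also: probe is biotin-labelled aShh protein from a stem cell growth factor screen; measures binding of labelled protein to compounds printed on the slide; score merges feature fluorescence at 667 nm with signal-to-noise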
[8] = small-molecule microarray binders of probe aNog, primary screen, biochemical, biotinylated probe, 635/667 nm fluorescence (AID 1115); details: higher = more signal;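 also: probe is biotinylated aNog protein used at 0.15 µg/mL for 1 h at 4 C; z-score combines 667 nm fluorescence of each spot with its signal to noise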
[9] = target: Torsin-1A-interacting protein 1 (Homo sapiens) (UniProt Q5JTV8); assay: LAP1 binders from COS7 cell lysate, primary screen, small-molecule microarray, 635/667 nm fluorescence (AID 1116); details: COS7-hLAP1 lysate binding, 635 nm fluorescence, higher = more signal
[10] = target: Alpha-bungarotoxin (Bungarus multicinctus) (UniProt P60615); assay: alpha-bungarotoxin binders on microarray, profiling panel, artefact control for SMM control protein annotation, biochemical, small-molecule microarray, Alexa647 label, 635/667 nm fluorescence (AID 1117); details: alpha-BTX-A647 binding fluorescence, higher = more signal
Albumin (Bos taurus) = Albumin (Bos taurus) (UniProt P02769); assay: bovine serum albumin binders on microarray, profiling panel, artefact control for SMM control protein annotation, biochemical, small-molecule microarray, Alexa647 label, 635/667 nm fluorescence (AID 1118); details: BSA-A647 binding, fluorescence 635 nm, higher = more signal;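 also: score merges 667 nm emission intensity and signal-to-noise per printed compound spot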
[11] = small-molecule microarray binders of probe aXIP, primary screen, biochemical, NeuroSMM set, 635/667 nm fluorescence (AID 1119); details: higher = more signal, called active from +8 up or from −8 down;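 also: probe is the protein aXip251-270 applied at 1 µg/mL to compound-printed slides; binding of probe to printed compounds measured as 667 nm fluorescence plus signal to noise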
[12] = small-molecule binders of probe aNOTCH3, primary screen, biochemical, small-molecule microarray, 635/667 nm fluorescence (AID 1120); details: higher = more signal;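 also: probe is a biotin-tagged antibody raised against NOTCH3 rather than NOTCH3 protein; score merges spot fluorescence near 667 nm with spot signal to noise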
[13] = small-molecule binders of probe aNOTCH2, primary screen, biochemical, small-molecule microarray, 635/667 nm fluorescence (AID 1121); details: higher = more signal;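 also: score merges feature fluorescence read at 667 nm with its signal to noise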
[14] = target: Carbonic anhydrase 2 (Homo sapiens) (UniProt P00918); assay: CAII small-molecule binders, profiling panel, biochemical, small-molecule microarray, Alexa647-labelled CAII (AID 1122); details: CAII-A647 binding fluorescence, higher = more signal
[15] = COS7 lysate on small-molecule microarray, probe aHis, 635 nm (AID 1123); details: COS7 cell lysate, fluorescence, higher = more signal;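 also: z-score combines 667nm fluorescence intensity with signal-to-noise per printed compound spot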
[16] = compound binding in COS7 lysate, probe aLAP1, primary screen, cell lysate, small-molecule microarray (AID 1124); details: probe aLAP1, fluorescence, higher = more signal;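 also: lysate comes from COS7 cells expressing LAP1 and is applied at 0.3 µg/mL; score merges spot fluorescence near 667 nm with signal-to-noise over triplicate slides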
Sam68 (KHDRBS1) = assay: Sam68 small-molecule binders, primary screen, biochemical, small-molecule microarray, 635 nm fluorescence (AID 1125); details: small-molecule microarray binding, higher = more signal;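 also: score merges 667 nm channel intensity with signal to noise over triplicate slides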
[17] = tested on: Chordin-like protein 2 (CHRDL2); assay: CHRDL2 small-molecule binders, primary screen, biochemical, small-molecule microarray, 635 nm fluorescence (AID 1126); details: small-molecule microarray binding, fluorescence 635 nm; higher = more signal;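 also: printed compound slides probed with Chrdl2 protein at 4 µg/mL for 1 h at 4 C; score merges 667 nm emission intensity with signal to noise over three replicate slides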
[18] = target: Concanavalin-A (Canavalia ensiformis) (UniProt P02866); assay: ConA small-molecule binders, primary screen, artefact control for SMM control protein annotation, biochemical, small-molecule microarray, Alexa647 label, 635 nm (AID 1127); details: ConA-A647 binding fluorescence, higher = more signal;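 also: z combines 667 nm emission intensity with signal-to-noise across three replicate slides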
Sequence of Concanavalin-A (Canavalia ensiformis) (P02866 whole entry, looked up): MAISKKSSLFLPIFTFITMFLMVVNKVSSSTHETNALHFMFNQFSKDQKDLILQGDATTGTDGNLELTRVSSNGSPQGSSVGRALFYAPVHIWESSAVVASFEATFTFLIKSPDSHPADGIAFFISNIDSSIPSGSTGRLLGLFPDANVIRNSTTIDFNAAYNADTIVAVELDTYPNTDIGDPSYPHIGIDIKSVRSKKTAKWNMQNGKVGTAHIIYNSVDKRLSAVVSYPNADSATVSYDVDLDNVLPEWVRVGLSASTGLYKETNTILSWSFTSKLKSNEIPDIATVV

Sequence of Albumin (Bos taurus) (P02769 whole entry, looked up): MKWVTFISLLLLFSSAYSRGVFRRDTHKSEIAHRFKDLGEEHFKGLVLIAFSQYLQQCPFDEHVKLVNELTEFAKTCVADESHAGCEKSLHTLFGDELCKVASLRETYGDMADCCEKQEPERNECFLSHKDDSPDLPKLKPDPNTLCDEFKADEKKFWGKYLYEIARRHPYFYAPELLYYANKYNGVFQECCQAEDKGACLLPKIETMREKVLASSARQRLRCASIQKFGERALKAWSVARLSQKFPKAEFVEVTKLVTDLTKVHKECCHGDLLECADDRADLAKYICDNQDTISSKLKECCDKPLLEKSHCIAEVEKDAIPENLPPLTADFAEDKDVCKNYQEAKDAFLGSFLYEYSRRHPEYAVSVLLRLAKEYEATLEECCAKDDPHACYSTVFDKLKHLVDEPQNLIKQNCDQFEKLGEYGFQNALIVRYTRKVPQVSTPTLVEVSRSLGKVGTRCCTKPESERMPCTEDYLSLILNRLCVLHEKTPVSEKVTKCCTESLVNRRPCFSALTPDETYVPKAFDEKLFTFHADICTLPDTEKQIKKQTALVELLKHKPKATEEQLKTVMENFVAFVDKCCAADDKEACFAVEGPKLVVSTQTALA
Sequence of Left-right determination factor 2 (Homo sapiens) (O00292 whole entry, looked up): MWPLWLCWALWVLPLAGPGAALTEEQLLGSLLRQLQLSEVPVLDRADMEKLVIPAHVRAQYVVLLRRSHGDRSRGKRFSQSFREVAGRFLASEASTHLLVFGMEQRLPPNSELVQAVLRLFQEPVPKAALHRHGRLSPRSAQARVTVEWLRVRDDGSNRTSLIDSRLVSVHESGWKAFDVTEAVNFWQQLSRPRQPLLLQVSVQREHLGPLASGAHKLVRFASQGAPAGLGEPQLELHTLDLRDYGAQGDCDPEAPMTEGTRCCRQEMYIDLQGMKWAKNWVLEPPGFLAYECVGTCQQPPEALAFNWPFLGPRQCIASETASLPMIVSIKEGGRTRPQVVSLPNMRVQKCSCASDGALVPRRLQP
Sequence of Torsin-1A-interacting protein 1 (Homo sapiens) (Q5JTV8 whole entry, looked up): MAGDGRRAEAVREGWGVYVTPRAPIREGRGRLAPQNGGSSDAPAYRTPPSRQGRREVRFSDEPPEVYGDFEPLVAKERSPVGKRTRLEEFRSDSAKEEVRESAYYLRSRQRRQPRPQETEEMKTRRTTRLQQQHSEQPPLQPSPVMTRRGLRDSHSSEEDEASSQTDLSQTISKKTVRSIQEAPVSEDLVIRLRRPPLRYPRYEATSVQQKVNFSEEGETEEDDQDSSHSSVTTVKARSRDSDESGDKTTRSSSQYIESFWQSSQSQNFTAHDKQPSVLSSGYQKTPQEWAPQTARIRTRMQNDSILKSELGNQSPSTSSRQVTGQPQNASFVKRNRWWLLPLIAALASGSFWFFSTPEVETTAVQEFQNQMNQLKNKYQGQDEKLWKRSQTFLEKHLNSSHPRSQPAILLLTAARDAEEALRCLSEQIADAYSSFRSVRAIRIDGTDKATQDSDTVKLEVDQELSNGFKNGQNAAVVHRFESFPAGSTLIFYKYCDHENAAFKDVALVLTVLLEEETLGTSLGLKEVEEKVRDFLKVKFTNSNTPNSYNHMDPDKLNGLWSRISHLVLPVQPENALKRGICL
Sequence of Alpha-bungarotoxin (Bungarus multicinctus) (P60615 whole entry, looked up): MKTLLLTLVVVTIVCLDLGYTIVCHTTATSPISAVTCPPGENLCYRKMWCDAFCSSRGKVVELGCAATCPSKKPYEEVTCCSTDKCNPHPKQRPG

Row | Compound | composite z-score [1] | z-score [2] | composite z-score [3] | composite z-score [4] | composite z-score [5] | composite z-score [6] | composite z-score [7] | composite z-score [8] | composite z-score [9] | composite z-score [10] | composite z-score (Albumin (Bos taurus)) | composite Z-score [11] | composite z-score [12] | composite z-score [13] | composite z-score [14] | composite z-score [15] | composite z-score [16] | composite z-score (Sam68 (KHDRBS1)) | composite z-score [17] | composite z-score [18]
1 | [N-]=[N+]=NCc1ccccc1C[C@@]1(C(=O)N2CCOCC2)N=C(c2ccc(OCCCO)cc2)O[C@@H]1c1ccccc1N=[N+]=[N-] | 0.425 | -1.14 | -0.139 | 2.15 | 1.13 | 0.208 | 0.412 | 1.64 | 1.74 | 2.84 | 1.02 | -0.188 (inactive) | 0.402 | 0.0753 | 0.771 | 2.48 | 0.358 | 1.3 | -1.07 | 1.18
2 | COC(=O)C(CC#Cc1ccc2c(c1)[C@]1(C(=O)N2)[C@H](C(=O)N2CCCCCCC2)[C@H]2C(=O)O[C@H](c3ccccc3)[C@H](c3ccccc3)N2[C@@H]1c1ccc(O)cc1)C(=O)OC | -1.26 | -0.789 | -0.537 | -0.433 | -0.236 | -0.125 | -0.0769 | -0.411 | -0.723 | -0.715 | -0.264 | 0.448 (inactive) | -0.379 | -0.0829 | -0.59 | -0.437 | 0.39 | -0.92 | -1.32 | 0.266
3 | O=C/C=C/c1ccc(/C=C/c2ccccc2)cc1 | -1.48 | 0.783 | 0.0281 | -0.858 | -0.584 | -0.0585 | -0.0886 | -0.489 | 0.2 | 0.129 | -0.435 | -0.738 (inactive) | -0.25 | -0.175 | -0.147 | -0.792 | 0.103 | -1.22 | 0.95 | -0.342
4 | CO[C@H]1COC(=O)[C@@H](C)COC(=O)[C@H](Cc2ccccc2)NC(=O)CC=C[C@H]1C | 0.334 | -0.082 | 0.726 | -1.69 | -1.8 | -0.135 | -0.143 | -0.454 | -0.115 | 0.0209 | -0.73 | 0.0953 (inactive) | -0.208 | -0.223 | -0.315 | -0.557 | -0.399 | 0.294 | 1.48 | -0.268
5 | CCCC/C=C/[C@H]([C@@H](O)Cc1ccccc1)N(CC#Cc1ccccc1)Cc1ccccc1Br | -0.373 | -1.29 | -1.81 | -0.269 | 0.74 | -0.166 | -0.366 | -0.132 | -0.356 | -0.647 | -0.861 | 0.911 (inactive) | -0.346 | -0.171 | -0.382 | 0.0748 | 0.006 | -0.61 | -1.64 | -0.89
6 | COc1cc(CO)cc(I)c1O[C@H]1C=C(C(=O)NCCO)C[C@@H](NCCc2c[nH]c3ccccc23)[C@@H]1O | -0.552 | -2.76 | 0.688 | 0.228 | -0.56 | -0.0032 | 0.116 | 0.758 | 0.762 | 0.988 | 0.544 | 0.256 (inactive) | 0.124 | -0.121 | 0.412 | 0.414 | 0.128 | 1.12 | 0.685 | 0.649
7 | COCCOC(=O)N1C(=O)[C@@]2(c3cc(C#CC4(O)CCCCCC4)ccc31)[C@H](C(=O)N1CCCCCCC1)[C@H]1C(=O)O[C@H](c3ccccc3)[C@H](c3ccccc3)N1[C@@H]2c1ccc(O)cc1 | 0.554 | -0.937 | 0.333 | 1.31 | 0.639 | 0.629 | 1.9 | 2.13 | 3.24 | 1.73 | -0.653 | 0.108 (inactive) | 0.885 | 0.337 | 0.485 | 2.62 | -0.139 | 1.3 | 0.519 | 1.08
8 | CO[C@H]1COC(=O)[C@H](C)COC(=O)[C@H](Cc2ccccc2)NC(=O)CC=C[C@H]1C | -0.943 | -0.56 | 1.09 | -1.37 | -1.74 | 0.266 | 0.223 | 0.653 | -0.0597 | -0.948 | -1.16 | 0.72 (inactive) | 0.62 | 0.087 | -0.612 | -0.826 | 0.266 | -1.02 | 1.53 | -0.994
9 | COCCOC(=O)N1C(=O)[C@@]2(c3cc(C#CC4=CCCCC4)ccc31)[C@H](c1ccc(O)cc1)N1[C@H](c3ccccc3)[C@H](c3ccccc3)OC(=O)[C@H]1[C@@H]2C(=O)N1CCCCCCC1 | 1.29 | -0.387 | 0.8 | 1.11 | 0.716 | -0.0732 | 0.332 | 0.512 | 0.691 | 1.69 | -0.645 | 1.69 (inactive) | 0.112 | -0.122 | 0.425 | 0.129 | 0.135 | 1.29 | 0.729 | 1.12
10 | O=C/C=C/c1ccccc1Cl | -1.36 | 1.03 | -0.524 | 0.387 | 0.618 | -0.0499 | -0.0626 | 0.0811 | -0.335 | 1.76 | 0.95 | -0.02 (inactive) | -0.0259 | -0.0866 | 0.408 | 0.333 | 0.399 | -0.764 | -0.768 | 0.0241
11 | CO[C@H]1COC(=O)CC=C[C@H](C)COC(=O)[C@@H](OCc2ccccc2)C=C[C@@H]1C | -0.217 | 0.165 | 1.5 | -1.51 | -2.68 | -0.286 | -0.283 | -0.424 | 0.237 | -0.74 | -0.877 | 2.71 (inactive) | -0.308 | -0.14 | -0.394 | -0.234 | 0.0842 | 0.379 | 1.51 | -0.602

Source: PubChem BioAssay
